We go through 37 sequences from paper PMC11006913.

Positions count from the first letter of the chain named.

The first assay has as its target T1, SIX6 (Homo sapiens, UniProt O95475 114-200, T165P).
T1 sequence: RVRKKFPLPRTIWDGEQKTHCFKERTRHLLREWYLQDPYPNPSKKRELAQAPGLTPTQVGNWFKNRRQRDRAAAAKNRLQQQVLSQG
The assay can be described thus: PBM; 200 nM protein, PBS. The following applies: dsDNA, one strand shown.
For the sequence GGGTGTCA, the binding signal was 9.2 upbm affinity estimate (log intensity, higher = more binding, comparable within an allelic series).
Still for that read-out and setting: in the case of CGGTGTCA it was 9.3 upbm affinity estimate (log intensity, higher = more binding, comparable within an allelic series).
Still for that read-out and setting: the value for AGAATATC was 9.77 upbm affinity estimate (log intensity, higher = more binding, comparable within an allelic series); that for ATACCTCC was 9.38 upbm affinity estimate (log intensity, higher = more binding, comparable within an allelic series); that for ATTATCCG was 9.7 upbm affinity estimate (log intensity, higher = more binding, comparable within an allelic series).
Take GTATCTTA: the binding signal was 9.9 upbm affinity estimate (log intensity, higher = more binding, comparable within an allelic series).

The target of the next assay is T2, SIX6 (Homo sapiens, UniProt O95475 114-200, L167M).
T2 sequence: T1 sequence with P52T, L54M
The assay can be described thus: PBM; 200 nM protein, PBS. As to conditions: dsDNA, one strand shown.
On to CGGATAAA, for which the binding signal is 10.4 upbm affinity estimate (log intensity, higher = more binding, comparable within an allelic series).
Same read-out and setting: in the case of GATCCAAA it was 10 upbm affinity estimate (log intensity, higher = more binding, comparable within an allelic series); in that of ACAATACT, 10.2 upbm affinity estimate (log intensity, higher = more binding, comparable within an allelic series); in that of AGGTGTCA, 9.88 upbm affinity estimate (log intensity, higher = more binding, comparable within an allelic series).
Same read-out and setting: the value for ATCCAATA was 10.2 upbm affinity estimate (log intensity, higher = more binding, comparable within an allelic series); that for GGATAGTA was 10.3 upbm affinity estimate (log intensity, higher = more binding, comparable within an allelic series); that for AATACGAT was 10.3 upbm affinity estimate (log intensity, higher = more binding, comparable within an allelic series).
Still for that read-out and setting: in the case of GGTGTCAC it was 9.69 upbm affinity estimate (log intensity, higher = more binding, comparable within an allelic series); in that of ACTATACG, 10.1 upbm affinity estimate (log intensity, higher = more binding, comparable within an allelic series); in that of GGTGTCAA, 9.85 upbm affinity estimate (log intensity, higher = more binding, comparable within an allelic series).
On to GATATACA, for which the binding signal was 10.9 upbm affinity estimate (log intensity, higher = more binding, comparable within an allelic series).
For the sequence ATCCTAAT, the binding signal was 10.1 upbm affinity estimate (log intensity, higher = more binding, comparable within an allelic series).
Still for that read-out and setting: the value for GATCAGCC was 10 upbm affinity estimate (log intensity, higher = more binding, comparable within an allelic series).
For the sequence TGACACCA, the binding signal is 9.84 upbm affinity estimate (log intensity, higher = more binding, comparable within an allelic series).
Same read-out and setting: in the case of ATACAGAT it was 10.5 upbm affinity estimate (log intensity, higher = more binding, comparable within an allelic series).
The same measure, in the same setting: the value for CTGACACC was 9.83 upbm affinity estimate (log intensity, higher = more binding, comparable within an allelic series).
The same measure, in the same setting: in the case of GGGTGTCA it was 9.79 upbm affinity estimate (log intensity, higher = more binding, comparable within an allelic series); in that of CGGTGTCA, 9.76 upbm affinity estimate (log intensity, higher = more binding, comparable within an allelic series); in that of CTATACTA, 10.2 upbm affinity estimate (log intensity, higher = more binding, comparable within an allelic series).
As for TATAACCA, the binding signal was 10.2 upbm affinity estimate (log intensity, higher = more binding, comparable within an allelic series).
Same read-out and setting: the value for AGTTGTAT was 10.1 upbm affinity estimate (log intensity, higher = more binding, comparable within an allelic series); that for AGAATATC was 10.4 upbm affinity estimate (log intensity, higher = more binding, comparable within an allelic series).
On the same count and under the same terms, the value for ATTATCCG was 10.2 upbm affinity estimate (log intensity, higher = more binding, comparable within an allelic series).
AAGTATCT: the binding signal was 10.2 upbm affinity estimate (log intensity, higher = more binding, comparable within an allelic series).
Still for that read-out and setting: in the case of GTATCTTA it was 10.3 upbm affinity estimate (log intensity, higher = more binding, comparable within an allelic series).

Another assay concerns the target T3, SIX6 (Homo sapiens, UniProt O95475 114-200, L143M).
T3 sequence: T1 sequence with L30M, P52T
Nature of the assay: PBM; 200 nM protein, PBS. The following applies: dsDNA, one strand shown.
For the sequence CGGATAAA, the binding signal was 10.5 upbm affinity estimate (log intensity, higher = more binding, comparable within an allelic series).
On the same count and under the same terms, the value for GATCCAAA was 10.4 upbm affinity estimate (log intensity, higher = more binding, comparable within an allelic series); that for ACAATACT was 10.4 upbm affinity estimate (log intensity, higher = more binding, comparable within an allelic series).
Take ATCCAATA: the binding signal was 10.3 upbm affinity estimate (log intensity, higher = more binding, comparable within an allelic series).
Still for that read-out and setting: in the case of AATACGAT it was 10.5 upbm affinity estimate (log intensity, higher = more binding, comparable within an allelic series); in that of ATCCTAAT, 10.2 upbm affinity estimate (log intensity, higher = more binding, comparable within an allelic series); in that of AAGTGATA, 11 upbm affinity estimate (log intensity, higher = more binding, comparable within an allelic series).
As to ATACAGAT, the binding signal is 10.7 upbm affinity estimate (log intensity, higher = more binding, comparable within an allelic series).
Still for that read-out and setting: in the case of CTGATATC it was 10.9 upbm affinity estimate (log intensity, higher = more binding, comparable within an allelic series); in that of ATATCAAG, 11 upbm affinity estimate (log intensity, higher = more binding, comparable within an allelic series).
Turning to AGAATATC, the binding signal was 10.5 upbm affinity estimate (log intensity, higher = more binding, comparable within an allelic series).
On the same count and under the same terms, in the case of ATTATCCG it was 10.3 upbm affinity estimate (log intensity, higher = more binding, comparable within an allelic series).
With AAGTATCT, the binding signal is 10.4 upbm affinity estimate (log intensity, higher = more binding, comparable within an allelic series).
Still for that read-out and setting: in the case of GTATCTTA it was 10.5 upbm affinity estimate (log intensity, higher = more binding, comparable within an allelic series).

In another assay the target is T4, SIX6 (Homo sapiens, UniProt O95475 114-200, L143I).
T4 sequence: T1 sequence with L30I, P52T
Nature of the assay: PBM; 200 nM protein, PBS. As to conditions: dsDNA, one strand shown.
On to CGGATAAA, for which the binding signal was 10 upbm affinity estimate (log intensity, higher = more binding, comparable within an allelic series).
Regarding ACAATACT, the binding signal is 10.1 upbm affinity estimate (log intensity, higher = more binding, comparable within an allelic series).
Still for that read-out and setting: the value for GACGGATA was 9.79 upbm affinity estimate (log intensity, higher = more binding, comparable within an allelic series); that for GGATAGTA was 10.2 upbm affinity estimate (log intensity, higher = more binding, comparable within an allelic series); that for AATACGAT was 10.1 upbm affinity estimate (log intensity, higher = more binding, comparable within an allelic series).
On to GATATACA, for which the binding signal was 10.4 upbm affinity estimate (log intensity, higher = more binding, comparable within an allelic series).
The same measure, in the same setting: in the case of GATCAGCC it was 9.82 upbm affinity estimate (log intensity, higher = more binding, comparable within an allelic series); in that of ACGGATAG, 9.74 upbm affinity estimate (log intensity, higher = more binding, comparable within an allelic series); in that of ATACAGAT, 10.3 upbm affinity estimate (log intensity, higher = more binding, comparable within an allelic series).
Turning to AGAATATC, the binding signal is 9.98 upbm affinity estimate (log intensity, higher = more binding, comparable within an allelic series).
Still for that read-out and setting: the value for ATTATCCG was 9.95 upbm affinity estimate (log intensity, higher = more binding, comparable within an allelic series); that for AAGTATCT was 9.98 upbm affinity estimate (log intensity, higher = more binding, comparable within an allelic series).
The same measure, in the same setting: the value for GTATCTTA was 10.2 upbm affinity estimate (log intensity, higher = more binding, comparable within an allelic series).

In another assay the target is T5, SIX6 (Homo sapiens, UniProt O95475 114-200, T165G).
T5 sequence: T1 sequence with P52G
The assay can be described thus: PBM; 200 nM protein, PBS. The following applies: dsDNA, one strand shown.
With CCGTATCA, the binding signal was 11.1 upbm affinity estimate (log intensity, higher = more binding, comparable within an allelic series).
Still for that read-out and setting: in the case of GATCCAAA it was 10.2 upbm affinity estimate (log intensity, higher = more binding, comparable within an allelic series).
On to ACAATACT, for which the binding signal was 10.3 upbm affinity estimate (log intensity, higher = more binding, comparable within an allelic series).
Still for that read-out and setting: the value for AGGTGTCA was 11.2 upbm affinity estimate (log intensity, higher = more binding, comparable within an allelic series); that for CTTGATAC was 11.2 upbm affinity estimate (log intensity, higher = more binding, comparable within an allelic series); that for ATCCAATA was 10.4 upbm affinity estimate (log intensity, higher = more binding, comparable within an allelic series).
The same measure, in the same setting: the value for GATCTTCA was 10.3 upbm affinity estimate (log intensity, higher = more binding, comparable within an allelic series); that for GGATAGTA was 10.4 upbm affinity estimate (log intensity, higher = more binding, comparable within an allelic series).
Still for that read-out and setting: in the case of AATACGAT it was 10.5 upbm affinity estimate (log intensity, higher = more binding, comparable within an allelic series); in that of AGTATCAA, 11.1 upbm affinity estimate (log intensity, higher = more binding, comparable within an allelic series); in that of GGTGTCAC, 11.1 upbm affinity estimate (log intensity, higher = more binding, comparable within an allelic series).
Turning to ACTATACG, the binding signal is 9.95 upbm affinity estimate (log intensity, higher = more binding, comparable within an allelic series).
In the case of GGTGTCAA, the binding signal is 11.1 upbm affinity estimate (log intensity, higher = more binding, comparable within an allelic series).
Consider ATCCTAAT, for which the binding signal is 10.2 upbm affinity estimate (log intensity, higher = more binding, comparable within an allelic series).
The same measure, in the same setting: in the case of CATATCAA it was 11.2 upbm affinity estimate (log intensity, higher = more binding, comparable within an allelic series); in that of ATATCACC, 11.2 upbm affinity estimate (log intensity, higher = more binding, comparable within an allelic series).
The same measure, in the same setting: in the case of AAGTGATA it was 11.1 upbm affinity estimate (log intensity, higher = more binding, comparable within an allelic series).
On the same count and under the same terms, the value for TGACACCA was 11.2 upbm affinity estimate (log intensity, higher = more binding, comparable within an allelic series).
Take ACGGATAG: the binding signal is 10 upbm affinity estimate (log intensity, higher = more binding, comparable within an allelic series).
Take ATACAGAT: the binding signal was 10.7 upbm affinity estimate (log intensity, higher = more binding, comparable within an allelic series).
Still for that read-out and setting: the value for GGGTGTCA was 11.1 upbm affinity estimate (log intensity, higher = more binding, comparable within an allelic series); that for CTATACTA was 10.2 upbm affinity estimate (log intensity, higher = more binding, comparable within an allelic series).
As for ATATCAAG, the binding signal was 11.1 upbm affinity estimate (log intensity, higher = more binding, comparable within an allelic series).
Same read-out and setting: in the case of TATAACCA it was 10.2 upbm affinity estimate (log intensity, higher = more binding, comparable within an allelic series).
Still for that read-out and setting: in the case of AGAATATC it was 10.5 upbm affinity estimate (log intensity, higher = more binding, comparable within an allelic series); in that of ATACCTCC, 10.5 upbm affinity estimate (log intensity, higher = more binding, comparable within an allelic series).
In the case of ATTATCCG, the binding signal is 10.2 upbm affinity estimate (log intensity, higher = more binding, comparable within an allelic series).
Same read-out and setting: the value for AAGTATCT was 10.4 upbm affinity estimate (log intensity, higher = more binding, comparable within an allelic series).
On the same count and under the same terms, in the case of GTATCTTA it was 10.8 upbm affinity estimate (log intensity, higher = more binding, comparable within an allelic series).
